From PubChem BioAssay (Tox21) come the findings set out here.

Records with an inconclusive call do not appear. Entries that show only a call come without a potency. Active and inactive are the calls of the source. Calls follow the shape of the dose curve; as a rule, active = well fitted cell-killing curve with a large enough effect in the repeat runs; inconclusive = weak or mixed curves, or effect the other way; inactive = no such curve, though single readings can be large or run the other way.
Potency is read from the fitted curve at half-maximal effect.

The test can be described thus: qHTS assay to identify small molecule agonists of the farnesoid-X-receptor (FXR) signaling pathway - cell viability counter screen (AID 743218). Also: nearly all actives have a fitted effect of over 45% in size. The following applies: FXR-bla HEK293T viability, CellTiter-Glo luminescence, 16 h; series mostly up to 62.6 µM. From the text: U.S. Tox21 Program National Center for Advancing Translational Sciences [NCATS] NIH Chemical Genomics Center [NCGC] U.S. Environmental Protection Agency [EPA] National Institutes of Environmental Health Sciences [NIEHS] National Toxicology Program [NTP] U.S. Food and Drug Administration [FDA] Tox21 Assay Overview: The farnesoid-X-receptor (FXR), a nuclear hormone receptor, is highly expressed in liver, intestine, kidney and adrenal cortex. Natural ligands of FXR are the bile acids (Cholic acid, Chenodeoxy cholic acid etc). FXR is an important regulator of diverse metabolic pathways, including the bile acid homeostasis, lipid and glucose metabolisms. FXR regulates the expression of target genes by binding either as a monomer or as a heterodimer with the retinoid X receptor (RXR). Numerous studies have reported that FXR exerts protective function during cholestasis, diabetes, liver regeneration, and cancer. To identify compounds that activate FXR signaling, GeneBLAzer FXR-UAS-bla HEK 293T cell line (Invitrogen, Carlsbad, CA) containing a beta-lactamase reporter gene under the control of a UAS response element was used to screen the Tox21 10K compound library. The cytotoxicity of the Tox21 compound library against the FXR-bla cell line was tested in parallel by measuring the cell viability using CellTiter-Glo assay in the same wells.
Tox21 Assay Protocol Summary: FXR-bla cells were dispensed at 5000 cells/5uL/well in 1536-well black wall/clear bottom plates using a Multidrop Combi (Thermo Fisher Scientific, Waltham, MA) dispenser. After the assay plates were incubated at 37 C and 5% CO2 for 5 h, 23 nL of compounds dissolved in DMSO, positive controls or DMSO only was transferred to the assay plate by a Pintool station (Kalypsys, San Diego, CA). The assay plates were incubated at 37C for 16 h. After 1 uL of LiveBLAzerTM B/G FRET substrate was added using a Bioraptr Flying Reagent Dispenser (FRD) workstation (Beckman Coulter, Indianapolis, IN), the plates were incubated at room temperature for 2 h, and fluorescence intensity was measured by an Envision plate reader (PerkinElmer, Shelton, CT). For cell viability readout that measures cytotoxicity, 4uL/well of CellTiter-Glo reagent was added into the assay plates using a Bioraptr FRD. After 30 min incubation at room temperature, the luminescence intensity in the plates was measured using a ViewLux plate reader (PerkinElmer).
On the technique in general: qHTS replaces the single test concentration by a dilution series.
With `CC(Cc1ccc(OCC(=O)O)cc1)NCC(O)c1csc(C(F)(F)F)n1` (stereo not given), the Potency result is “inactive”.

For the compound `O=C(Cl)c1ccccc1F`, the Potency entry was “inactive”.

Take `CCC(C)Nc1c([N+](=O)[O-])cc(C(C)(C)C)cc1[N+](=O)[O-]` (stereo not given): the Potency entry was “inactive”.

On to `Clc1cc(Cl)c(-c2cc(Cl)c(Cl)cc2Cl)cc1Cl`, for which the Potency result was “inactive”.

`CC(C)N(C(=O)SC/C(Cl)=C/Cl)C(C)C`: the Potency entry is “inactive”.

Regarding `Clc1ccc(C2(Cn3cncn3)OCCO2)c(Cl)c1`, the Potency result was “inactive”.

In the case of `CCN(CC)Cc1nccn1-c1ccc([N+](=O)[O-])cc1C(=O)c1ccccc1Cl`, the Potency result was “inactive”.

Turning to `CC1CN1` (stereo not given), the Potency entry is “inactive”.

Take `CCNc1nc(NC(C)C(C)C)nc(SC)n1` (stereo not given): the Potency result is “inactive”.

For the compound `CCN(CC)C(=S)S`, the Potency was 12.4 µM (active).

For `CC[C@H](C)[C@H]1O[C@]2(C=C[C@@H]1C)C[C@@H]1C[C@@H](C/C=C(\C)[C@@H](O[C@H]3C[C@H](OC)[C@@H](O[C@H]4C[C@H](OC)[C@@H](NC)[C@H](C)O4)[C@H](C)O3)[C@@H](C)/C=C/C=C3\CO[C@@H]4[C@H](O)C(C)=C[C@@H](C(=O)O1)[C@]34O)O2`, the Potency is 5.49 µM (active).

For `CCCC[N+]1(C)CCCC1` (tested in a mixture with another compound), the Potency entry is “inactive”.

On to `Cc1ccc(C)c2ccccc12`, for which the Potency entry was “inactive”.

For the compound `O=[N+]([O-])c1ccc(Cl)c(Cl)c1Cl`, the Potency result was “inactive”.

As for `CN/C(=N\[N+](=O)[O-])NCc1cnc(Cl)s1`, the Potency result was “inactive”.

Consider `COc1ccc2c3c1O[C@H]1[C@H](O)CC[C@H]4[C@@H](C2)N(C)CC[C@@]341`, for which the Potency result is “inactive”.

`Nc1nc(N)nc(Cl)n1`: the Potency result was “inactive”.

On to `CCCCON=O`, for which the Potency result is “inactive”.

Take `ClC1=C(Cl)[C@]2(Cl)[C@@H]3[C@H]4C[C@H]([C@@H]5O[C@H]45)[C@@H]3[C@@]1(Cl)C2(Cl)Cl`: the Potency result was “inactive”.

`[O]=[Cr][O][Cr]=[O]`: the Potency result was “inactive”.

As to `CN1CCc2cc3c(cc2C1O)OCO3` (stereo not given), the Potency result was “inactive”.

Consider `FC(F)C(F)(F)OCC(Cn1cncn1)c1ccc(Cl)cc1Cl` (stereo not given), for which the Potency entry is “inactive”.

As for `COC(=O)C(C)N(C(=O)c1ccco1)c1c(C)cccc1C` (stereo not given), the Potency result is “inactive”.

Take `CC(=O)C(Cl)C(=O)N(C)C` (stereo not given): the Potency entry is “inactive”.

For the compound `CC(=O)O.CC(=O)O.CC(=O)O.CC(=O)O.CC(=O)O.CC(=O)O.CC(=O)O.O.O.[Cr].[Cr].[Cr]`, the Potency entry was “inactive”.

Turning to `COc1nc(C)nc(NC(=O)NS(=O)(=O)c2ccccc2Cl)n1`, the Potency result is “inactive”.

With `C=Cc1cccc(CCl)c1`, the Potency entry was “inactive”.

On to `C[N+]1(C)[C@@H]2CC[C@H]1CC(OC(=O)C(CO)c1ccccc1)C2` (stereo not given in full), for which the Potency entry was “inactive”.

Consider `c1ccc2c(c1)cc1ccc3cccc4ccc2c1c34`, for which the Potency entry was “inactive”.

For the compound `O.O.O.O.O.O.O=S(=O)([O-])[O-].[Ni+2]`, the Potency entry is “inactive”.

As for `S=C=Nc1ccccc1`, the Potency entry is “inactive”.

Consider `CCCCC/C=C\C/C=C\C/C=C\C/C=C\CCCC(=O)NCC(=O)O`, for which the Potency is 29.8 µM (active).

As to `Cc1nn(-c2cc(NS(C)(=O)=O)c(Cl)cc2Cl)c(=O)n1C(F)F`, the Potency result is “inactive”.

For `O=S1OCC2C(CO1)C1(Cl)C(Cl)=C(Cl)C2(Cl)C1(Cl)Cl` (stereo not given), the Potency was 38.9 µM (active).

Take `Cc1cccc(Cc2cnc[nH]2)c1C`: the Potency result is “inactive”.

For `CN(C)CCc1c[nH]c2ccccc12`, the Potency entry was “inactive”.

Take `Cc1cc2c3c(c1)C(c1ccccc1)=N[C@@H](NC(=O)c1ccncc1)C(=O)N3CC2`: the Potency entry was “inactive”.

For `C=CC(=O)[O][Sn]([CH2]CCC)([CH2]CCC)[CH2]CCC`, the Potency was 1.1 µM (active).

As to `ClCBr`, the Potency result is “inactive”.

As to `Cc1c([N+](=O)[O-])cc2c(c1[N+](=O)[O-])C(C)(C)CC2(C)C`, the Potency result is “inactive”.
